# Reference: PubChem BioAssay (Tox21)
# Where “and” joins values, the source holds several entries; their conditions need not be identical. Equal entries are not always repeated. Results filed as inconclusive are left out. A call without a number means that no potency is given here. Some compounds were tested as several samples or in several runs, with calls that do not always agree. Calls of active or inactive are those of the source. Unless noted, calls follow the shape of the dose curve; as a rule, active = well fitted curve in the direction sought with a large enough effect in the repeat runs; inconclusive = weak or mixed curves; inactive = no such curve, though single readings can be large; an effect the other way counts as inactive or inconclusive.
# Key:
# [1] = qHTS assay to identify small molecule antagonists of the estrogen related receptor (ERR) signaling pathway from Tox21 library - cell viability counter screen (AID 1224834); also: nearly all actives have a fitted effect of over 30% in size; also: potency is read from the fitted curve at half-maximal effect
# Summary of the method: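 Counter screen run in ERR cells (2,000 cells/well): cells pre-incubated 6 h, then treated with compounds for 17.5 h at 37 C. Fluorescence was read 30 min after CellTiter-Fluor addition.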
# [2] = molecular target: Luciferin 4-monooxygenase (Photinus pyralis) (UniProt P08659); assay: qHTS assay to identify small molecule inhibitors of firefly luciferase (AID 1224835); also: nearly all actives have a fitted effect of over 25% in size; also: potency is read from the fitted curve at half-maximal effect
# Summary of the method: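 Quantitative HTS format; KM concentrations of both substrates. Purified P. pyralis FLuc activity quantified from luminescence images.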
# [3] = qHTS assay to identify small molecule agonists of the constitutive androstane receptor (CAR) signaling pathway - cell viability counter screen (AID 1224836); also: nearly all actives have a fitted effect of over 45% in size; also: potency is read from the fitted curve at half-maximal effect
# Summary of the method: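 Double-stable HepG2 hepatoma cells (hCAR plus CYP2B6-2.2kb) are treated for 23 h at 37 C with test compounds in 15-point concentration series. PK11195 at 0.75 uM final is co-added. Cell viability is quantified by CellTiter-Fluor.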
# [4] = qHTS assay to identify small molecule antagonists of the constitutive androstane receptor (CAR) signaling pathway - cell viability counter screen (AID 1224837); also: nearly all actives have a fitted effect of over 45% in size; also: potency is read from the fitted curve at half-maximal effect
# Summary of the method: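 CITCO at 50 nM final was added alongside compounds (15 concentrations) to double-stable hCAR/CYP2B6-2.2kb HepG2 cells. Following 23 hr at 37 C, cell viability was quantified by CellTiter-Fluor fluorescence intensity.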
# [5] = molecular target: Nuclear receptor subfamily 1 group I member 3 (Homo sapiens) (UniProt Q14994); assay: qHTS assay to identify small molecule antagonists of the constitutive androstane receptor (CAR) signaling pathway (AID 1224838); also: nearly all actives have a fitted effect of over 40% in size; also: potency is read from the fitted curve at half-maximal effect
# Summary of the method: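 Inhibition of CITCO-driven (50 nM final) CYP2B6 reporter expression is measured in HepG2 cells stably carrying hCAR. Fifteen compound concentrations are applied for 24 h at 37 C, followed by luciferase luminescence.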
# [6] = molecular target: Nuclear receptor subfamily 1 group I member 3 (Homo sapiens) (UniProt Q14994); assay: qHTS assay to identify small molecule agonists of the constitutive androstane receptor (CAR) signaling pathway (AID 1224839); also: nearly all actives have a fitted effect of over 15% in size
# Summary of the method: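 Readout: firefly luciferase luminescence via ONE-Glo. System: HepG2 double-stable for hCAR and CYP2B6-2.2kb. Conditions: 15-point compound titration, PK11195 at 0.75 uM final, 24 h incubation.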
# [7] = molecular target: Thyrotropin receptor (Homo sapiens) (UniProt P16473); assay: qHTS assay to identify small molecule agonists of the thyroid stimulating hormone receptor (TSHR) signaling pathway (AID 1224843; calls by dose curve; also: nearly all actives have a fitted effect of over 45% in size)
# Summary of the method: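 Using 15 concentrations per compound in triplicate, cAMP production was monitored in TSHR-HEK293 cells after 30 min compound incubation at RT; HTRF reagents followed, with fluorescence intensity recorded after 1 h.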
# [8] = qHTS assay to identify small molecule agonists of the hypoxia (HIF-1) signaling pathway - cell viability counter screen (AID 1224844; calls by dose curve; also: nearly all actives have a fitted effect of over 50% in size)
# Summary of the method: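 In this counter screen, HRE-bla ME-180 cell viability after 17 hrs of compound exposure at 37C was read by CellTiter-Glo luminescence, multiplexed with the beta-lactamase reporter measurement.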
# [9] = qHTS assay to identify small molecule agonists of H2AX (AID 1224845; active = well fitted activation curve with a large enough effect in the signal ratio in the repeat runs, not every such curve was filed as active; the % refers to the signal ratio)
# Summary of the method: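 Wild-type CHO-K1 cells plated overnight, then exposed 3 hr at 37C to compounds at 15 concentrations (0.76% DMSO). Lysed, then HTRF anti-pH2AX(S139)-cryptate/anti-H2AX-d2 detection after 24 hr at room temperature; emissions 665 and 620 nm.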
# [10] = qHTS assay to identify small molecule agonists of H2AX - cell viability counter screen (AID 1224847; calls by dose curve; also: nearly all actives have a fitted effect of over 30% in size; also: potency is read from the fitted curve at half-maximal effect)
# Summary of the method: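 For this counter screen, overnight-attached CHO-K1 cells received test compounds (15 concentrations, 0.76% DMSO final); 3 hr later at 37C, CellTiter-Glo reagent was added and luminescence recorded after 30 min at room temperature.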
# [11] = qHTS RealTime-Glo MT Cell Viability Assay in HepG2 cells - 24 hour (AID 1224867); also: nearly all actives have a fitted effect of over 50% in size; also: potency is read from the fitted curve at half-maximal effect
# Summary of the method: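 Compound treatment began 5 h after plating HepG2 cells (600/well) with NanoLuc luciferase and prosubstrate. Plates stayed at 37 C for 40 h; luminescence was captured at six time points, 0 h through 40 h.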
# [12] = qHTS RealTime-Glo MT Cell Viability Assay in HEK293 cells - 32 hour (AID 1224868); also: nearly all actives have a fitted effect of over 50% in size; also: potency is read from the fitted curve at half-maximal effect
# Summary of the method: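 Quantitative high-throughput screen of the Tox21 10K library in HEK293: cells and RealTime-Glo reagents plated together, compound added at 5 h, luminescence monitored through 40 h at 37 C.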
# [13] = A CellTox Green Cytotoxicity Assay to monitor cytotoxicity in HEK293 cells - 0 hour (AID 1224869); also: nearly all actives have a fitted effect of over 50% in size
# Summary of the method: (§1)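 Real-time, in one plate: 600 HEK293 cells/well with dead-cell DNA dye, pinned compound after 5 h, 37 C incubation over 40 h; viable cells give no appreciable fluorescence.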
# [14] = qHTS RealTime-Glo MT Cell Viability Assay in HepG2 cells - 40 hour (AID 1224870); also: nearly all actives have a fitted effect of over 50% in size; also: potency is read from the fitted curve at half-maximal effect
# Summary of the method: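 HepG2 cells mixed with RealTime-Glo MT reagents (NanoLuc plus cell-permeant prosubstrate) were seeded at 600 cells/well, incubated 5 h at 37 C/5% CO2, then pinned with compounds in DMSO; nonlytic luminescence tracked viability during 40 h treatment.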
# [15] = A CellTox Green Cytotoxicity Assay to monitor cytotoxicity in HEK293 cells - 40 hour (AID 1224871); also: nearly all actives have a fitted effect of over 45% in size
# Summary of the method: as §1
# [16] = qHTS assay to identify small molecule agonists of the estrogen related receptor signaling pathway with the pleiotropic PPARgamma coactivator (PGC) from Tox21 10K library (AID 1224842); also: nearly all actives have a fitted effect of over 15% in size
# Summary of the method: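 PGC/ERR reporter cells (NTP line) were seeded 2,000 per well, rested 6 h at 37 C/5% CO2, then pin-dosed with compounds in DMSO for 18 h at 37 C; luciferase read by One-Glo luminescence after 30 min at room temperature.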
# [17] = qHTS assay to identify small molecule agonists of the estrogen related receptor (ERR) signaling pathway from Tox21 library (AID 1224849; calls by dose curve; also: nearly all actives have a fitted effect of over 15% in size); conditions: ERR reporter cell line, ONE-Glo luciferase, 18 h
# Summary of the method: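 Luciferase activity in ERR pathway reporter cells served as the agonist readout; exposure lasted 18 h at 37 C, with ONE-Glo detection after 30 min at room temperature.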
# [18] = qHTS assay to identify small molecule antagonists of the estrogen related receptor signaling pathway with the pleiotropic PPARgamma coactivator (PGC) from Tox21 10K library - cell viability counter screen (AID 1224840; active = well fitted cell-killing curve with a large enough effect in the repeat runs, not every such curve was filed as active; also: nearly all actives have a fitted effect of over 40% in size)
# Summary of the method: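 Readout: fluorescence intensity from CellTiter-Fluor after 30 min at 37 C/5% CO2. Preceded by 17.5 h treatment of PGC/ERR cells with DMSO-dissolved compounds, added 6 h post-seeding.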
# [19] = qHTS assay to identify small molecule agonists of the estrogen related receptor signaling pathway with the pleiotropic PPARgamma coactivator (PGC) (AID 1224823)
# Summary of the method: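 Luminescence readout (One-Glo, 30 min RT) from PGC/ERR cell line treated 18 h at 37 C with pin-tool-delivered DMSO compound solutions; cells plated 6 h before dosing. Quantitative HTS format.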
# [20] = qHTS assay to identify small molecule agonists of the hypoxia (HIF-1) signaling pathway (AID 1224846; active = well fitted activation curve with a large enough effect in the signal ratio in the repeat runs, not every such curve was filed as active; the % refers to the signal ratio)
# Summary of the method: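 ME-180 HRE-bla reporter cells; compounds in DMSO, 17 h at 37C; read-out beta-lactamase via CCF4-AM FRET.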
# Sequence of Nuclear receptor subfamily 1 group I member 3 (Homo sapiens) (Q14994 whole entry, looked up): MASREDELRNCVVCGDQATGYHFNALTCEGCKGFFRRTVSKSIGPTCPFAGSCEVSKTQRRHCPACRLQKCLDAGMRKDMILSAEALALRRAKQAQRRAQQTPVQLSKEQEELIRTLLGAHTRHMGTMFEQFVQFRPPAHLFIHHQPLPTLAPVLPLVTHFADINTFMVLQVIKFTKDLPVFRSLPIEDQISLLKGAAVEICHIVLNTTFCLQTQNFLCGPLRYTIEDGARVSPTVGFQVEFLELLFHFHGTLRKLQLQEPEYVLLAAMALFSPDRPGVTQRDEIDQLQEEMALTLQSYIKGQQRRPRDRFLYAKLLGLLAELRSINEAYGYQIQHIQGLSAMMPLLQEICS
# Sequence of Thyrotropin receptor (Homo sapiens) (P16473 whole entry, looked up): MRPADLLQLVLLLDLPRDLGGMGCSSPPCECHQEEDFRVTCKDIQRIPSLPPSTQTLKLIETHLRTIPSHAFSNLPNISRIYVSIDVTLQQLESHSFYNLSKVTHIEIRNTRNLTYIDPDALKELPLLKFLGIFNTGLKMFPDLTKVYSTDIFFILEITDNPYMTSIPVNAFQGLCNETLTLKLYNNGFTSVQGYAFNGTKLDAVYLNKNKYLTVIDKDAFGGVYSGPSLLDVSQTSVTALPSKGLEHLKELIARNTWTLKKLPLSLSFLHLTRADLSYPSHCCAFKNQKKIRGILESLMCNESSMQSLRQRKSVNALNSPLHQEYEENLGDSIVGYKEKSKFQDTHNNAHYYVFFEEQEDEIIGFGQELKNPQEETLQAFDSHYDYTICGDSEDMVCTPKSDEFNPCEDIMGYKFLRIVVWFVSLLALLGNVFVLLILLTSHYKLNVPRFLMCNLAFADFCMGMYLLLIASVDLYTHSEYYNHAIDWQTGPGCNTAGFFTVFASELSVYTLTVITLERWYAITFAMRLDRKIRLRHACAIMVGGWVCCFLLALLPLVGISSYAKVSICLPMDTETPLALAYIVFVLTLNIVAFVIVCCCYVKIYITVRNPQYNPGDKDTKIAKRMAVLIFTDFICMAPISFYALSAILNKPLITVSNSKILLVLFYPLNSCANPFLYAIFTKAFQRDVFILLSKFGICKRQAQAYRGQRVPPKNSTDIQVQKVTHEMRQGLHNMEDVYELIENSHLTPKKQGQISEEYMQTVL
# Sequence of Luciferin 4-monooxygenase (Photinus pyralis) (P08659 whole entry, looked up): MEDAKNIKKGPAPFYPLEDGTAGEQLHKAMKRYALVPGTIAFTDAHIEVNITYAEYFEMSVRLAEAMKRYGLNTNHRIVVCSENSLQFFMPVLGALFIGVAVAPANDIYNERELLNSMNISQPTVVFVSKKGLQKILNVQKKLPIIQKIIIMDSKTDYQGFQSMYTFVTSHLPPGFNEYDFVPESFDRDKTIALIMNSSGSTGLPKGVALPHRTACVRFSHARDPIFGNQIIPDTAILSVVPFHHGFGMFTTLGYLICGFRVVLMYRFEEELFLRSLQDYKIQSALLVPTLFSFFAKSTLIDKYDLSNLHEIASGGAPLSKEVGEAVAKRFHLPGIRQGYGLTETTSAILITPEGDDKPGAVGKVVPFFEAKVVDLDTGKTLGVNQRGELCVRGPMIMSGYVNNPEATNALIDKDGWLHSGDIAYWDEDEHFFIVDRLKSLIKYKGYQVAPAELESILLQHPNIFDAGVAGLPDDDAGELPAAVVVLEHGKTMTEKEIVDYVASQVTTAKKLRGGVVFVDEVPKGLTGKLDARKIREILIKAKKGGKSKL
compound,measurement,setting,value
CC(=O)C(=O)O,Potency,[1],inactive
same,Potency,[2],inactive
same,Potency,[3],inactive
same,Potency,[4],inactive
same,Potency,[5],inactive
same,Potency,[6],inactive
same,Potency,[7],inactive
same,Potency,[8],inactive
same,Potency,[9],inactive
same,Potency,[10],inactive
same,Potency,[11],inactive
same,Potency,[12],inactive
same,Potency,[13],inactive
same,Potency,[14],inactive
same,Potency,[15],inactive
O=S1(=O)OC(c2ccc(O)cc2)(c2ccc(O)cc2)c2ccccc21,Potency,[1],27.3 µM (active) and 18.8 µM (active)
same,Potency,[2],31.7 µM (active) and 17.8 µM (active) and 12.3 µM (active)
same,Potency,[3],30.6 µM (active) and 27.3 µM (active) and 33.5 µM (active)
same,Potency,[4],27.3 µM (active) and 13.3 µM (active)
same,Potency,[5],inactive
same,Potency,[6],inactive
same,Potency,[16],inactive
same,Potency,[8],inactive
same,Potency,[10],inactive
same,"activity change, positive = activation",[17]; at 42.5 µM (top of the series),-3.19% (inactive)
same,"activity change, positive = activation",[17]; at 92.4 µM (top of the series),-32% (inactive) and -12.4% (inactive)
same,Potency,[11],49 µM (active) and inactive
same,Potency,[12],inactive
same,Potency,[13],inactive
same,Potency,[14],49 µM (active) and inactive
same,Potency,[15],inactive
CN(N=O)C(=O)N[C@@H]1[C@@H](O)[C@H](O)[C@@H](CO)O[C@@H]1O,Potency,[1],inactive
same,Potency,[2],inactive
same,Potency,[3],inactive
same,Potency,[4],inactive
same,Potency,[5],inactive
same,Potency,[6],inactive
same,Potency,[18],inactive
same,Potency,[7],inactive
same,Potency,[8],inactive
same,Potency,[9],inactive
same,Potency,[10],inactive
same,Potency,[11],inactive
same,Potency,[12],inactive
same,Potency,[13],inactive
same,Potency,[14],inactive
same,Potency,[15],inactive
COc1ccc(OC(F)(F)F)cc1CN[C@H]1CCCN[C@H]1c1ccccc1,Potency,[1],54.5 µM (active)
same,Potency,[2],inactive
same,Potency,[3],61.1 µM (active)
same,Potency,[4],54.5 µM (active)
same,Potency,[5],54.5 µM (active)
same,Potency,[6],inactive
same,Potency,[10],113 µM (active)
same,Potency,[12],43.6 µM (active)
same,Potency,[13],inactive
same,Potency,[14],54.9 µM (active)
CCN(CC)C(=O)c1cccc(C)c1,Potency,[1],inactive
same,Potency,[2],inactive
same,Potency,[3],inactive
same,Potency,[4],inactive
same,Potency,[18],inactive
same,Potency,[16],inactive
same,Potency,[7],inactive
same,Potency,[8],inactive
same,Potency,[9],inactive
same,Potency,[10],inactive
same,"activity change, positive = activation",[17]; at 42.5 µM (top of the series),5.47% (inactive)
same,"activity change, positive = activation",[17]; at 92.4 µM (top of the series),0.249% (inactive) and -23.9% (inactive)
same,Potency,[11],inactive
same,Potency,[12],inactive
same,Potency,[13],inactive
same,Potency,[14],inactive
same,Potency,[15],inactive
COc1ccc2c(c1)c(CC(=O)O)c(C)n2C(=O)c1ccc(Cl)cc1,outcome,[19],inactive
same,Potency,[2],inactive
same,Potency,[3],inactive
same,Potency,[4],inactive
same,Potency,[5],inactive
same,Potency,[6],inactive
same,Potency,[18],inactive
same,Potency,[16],inactive
same,Potency,[7],inactive
same,Potency,[8],inactive
same,Potency,[9],inactive
same,outcome,[20],inactive
same,Potency,[10],inactive
same,"activity change, positive = activation",[17]; at 42.5 µM (top of the series),-11.8% (inactive)
same,"activity change, positive = activation",[17]; at 92.4 µM (top of the series),-34.2% (inactive) and -25.5% (inactive)
same,Potency,[11],inactive
same,Potency,[12],inactive
same,Potency,[13],inactive
same,Potency,[14],inactive
same,Potency,[15],inactive
